# Screening results deposited in PubChem by several laboratories.
# TWEAK-Fn14 inh – inhibitors of TWEAK-Fn14 interaction signaling | TWEAK-stimulated Fn14 reporter cells, luciferase luminescence, 8 h | inhibition, % at 10 µM | hit rate 2% among 360,000; in the data active means inhibition above about 50%
# TROY NFkB inh – TROY signaling inhibition; Q293 LMP1-TROYcd NF-kB luciferase reporter, 4 h; inhibition, % at 10 µM; hit rate 0.98% among 360,000;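 active means compounds whose plate-normalised and pattern-corrected inhibition of the luciferase reporter signal at the single screening dose is 50% or more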
# LGR2 inh – blocks bursicon-induced cAMP signaling via Drosophila LGR2; HEK293 LGR2, CRE-luciferase, bursicon-stimulated, 4 h; inhibition, % at 9.99 µM; hit rate 0.35% among 380,000; AID 720647;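 active means drop in luminescence signal, shown as inhibition above about 50% in the replicate tests, limit read from the data, passing the limit was not always enough; inconclusive means probably only some replicates passing the limit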;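 further: agonist challenge used bursicon conditioned medium at about half maximal strength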
# HSP90 inh – inhibitors of HSP90 luciferase refolding in rabbit reticulocyte lysate. luciferase refolding luminescence, 3 h. inhibition, % at 5.6 µM. hit rate 0.91% among 290,000. AID 1789;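 active means inhibition above the screen-wide mean plus 3 SD, computed separately per campaign, cut at about 16% in these data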;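 further: inhibitors lower the luminescence because luciferase stays unfolded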
# HSP90 inh confirm – confirmation of HSP90 inhibitors | shares compounds with HSP90 inh | inhibition, % at 5.9 µM | hit rate 64% among 2,300 | rabbit reticulocyte lysate, luciferase refolding luminescence, 3 h; in the data active means inhibition above about 18%
# luciferase ctr – firefly luciferase inhibition, HSP90 counter-screen; inhibition, % at 5.9 µM; hit rate 48% among 2,300; shares compounds with HSP90 inh; AID 1847; purified native firefly luciferase, luminescence;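 active means inhibition above the mean inhibition of all tested sample wells plus 3 SD, cut at about 10% in these data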
# Target sequence (P08659 whole entry, looked up): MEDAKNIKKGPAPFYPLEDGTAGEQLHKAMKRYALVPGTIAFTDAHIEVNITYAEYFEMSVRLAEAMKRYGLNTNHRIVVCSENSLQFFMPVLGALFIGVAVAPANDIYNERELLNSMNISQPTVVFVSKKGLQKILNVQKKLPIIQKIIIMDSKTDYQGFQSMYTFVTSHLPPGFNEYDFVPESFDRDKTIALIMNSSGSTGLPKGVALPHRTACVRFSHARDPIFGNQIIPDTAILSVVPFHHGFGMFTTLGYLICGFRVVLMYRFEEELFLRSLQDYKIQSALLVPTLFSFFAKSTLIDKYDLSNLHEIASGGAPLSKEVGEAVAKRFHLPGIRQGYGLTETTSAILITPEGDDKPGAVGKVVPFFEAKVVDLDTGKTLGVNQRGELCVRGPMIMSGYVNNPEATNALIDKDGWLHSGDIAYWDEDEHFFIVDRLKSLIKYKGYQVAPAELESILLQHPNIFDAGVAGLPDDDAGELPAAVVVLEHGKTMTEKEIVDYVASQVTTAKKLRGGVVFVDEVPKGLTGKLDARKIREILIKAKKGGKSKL
# Numbers stand for hits; . = inactive; ? = inconclusive; / = no result shown. Shown are actives, neighbours in structure and some others; about 2.2% of the full set was active somewhere.
SMILES,TWEAK-Fn14 inh,TROY NFkB inh,LGR2 inh,HSP90 inh,HSP90 inh confirm,luciferase ctr
NC(=S)Cc1nc2n(n1)Cc1ccccc1-2,.,.,.,.,/,/
Cc1nn(C(C)(C)C)c(C)c1/C=N/OC(=O)Nc1ccc(Cl)cc1,103.1,82.5,98.5,86.2,86.0,86.7
CCOc1ccc(NC(=O)Nc2cccc(C(=O)O)c2)cc1,.,.,104.6,88.9,89.6,85.5
CNC[C@@H]1Oc2ccc(NC(=O)Cn3cnnn3)cc2CC(=O)N([C@@H](C)CO)C[C@@H]1C,/,/,.,/,/,/
CC(=O)Nc1sc(N/N=C\c2ccccc2)nc1-c1cccs1,.,.,.,.,/,/
C#CCOCCOCCOCCNc1nc(N2CCN(C(=O)CCCCCCCCCCNC(=O)Cn3cc(CCCCCN)nn3)CC2)nc(N2CCN(C(=O)CCCCCCCCCCNC(=O)[C@@H]([C@H](C)O)n3cc(C)nn3)CC2)n1,.,.,/,/,/,/
COCCNC(=O)C[C@H]1CC[C@H]2[C@@H](COc3ccc(NC(=O)Cc4ccccc4)cc3C(=O)N2C)O1,/,/,.,/,/,/
O=C(N[C@@H]1CC[C@H](CC(=O)N2CCCCC2)O[C@@H]1CO)c1ccccn1,/,/,.,/,/,/
Cc1cc(COc2ccccc2)oc1C(=O)O,90,58,.,69,84,50
COc1ccc(CCNC(=O)Cc2ccc(Cl)cc2)cc1OC,.,.,.,.,/,/
O=C(NC1CCCCC1)NC1(C(=O)NCCCN2CCOCC2)CCCCC1,.,.,/,27.0,.,.
N#Cc1nc(-c2cccc3ccccc23)oc1N1CCCCC1,.,.,/,21,.,.
CCOc1ccc(CCNC(=O)Cn2ncn3nc(-c4ccc(OC)cc4)cc3c2=O)cc1,.,.,.,.,/,/
CCOC(=O)C(=O)Nc1ccc([N+](=O)[O-])cc1OC,.,.,.,22,.,.
Cc1ccc(NC2=C(Cl)C(=O)OC2OC(=O)c2ccco2)c(C)c1 (stereo not given),.,.,/,.,/,/
CCOC(=O)c1cn2nc(N3CCCCC3)ccc2n1,89.2,70.9,88.2,39.1,72.0,58.9
CCN1CCN(C(c2ccccn2)c2c(NC(=O)c3ccccc3)sc(C)c2C)CC1 (stereo not given),.,.,/,33,.,.
CC(C)(C)NC(=O)NC(=O)COc1ccccc1C#N,.,.,/,18,.,.
Clc1ncccc1-c1nnn(-c2ccccc2)n1,.,.,.,20.8,17.2,.
CC(=O)N(/N=C1\Sc2ccccc2C1=O)c1ccc(C)cc1C,91,.,/,41,79,58
Cn1cccc1Cc1nnc(SCC(=O)N2CCCC2)n1CCc1ccccc1,.,.,.,.,/,/
O=C(c1ccc(-c2nc3ccccc3s2)s1)N1CCOCC1,/,/,76.4,63.8,84.8,79.0
COc1ccc(C(=O)O/N=C(\N)c2ccccn2)cc1,103,84,103,80,86,92
CCOc1ccc(NC(=O)c2ccccn2)cc1,95.2,72.2,95.4,82.5,87.9,79.6
C[C@H](CO)N1C[C@H](C)[C@@H](CN(C)Cc2ccc3c(c2)OCO3)Oc2ccc(NC(=O)C3CC3)cc2C1=O,/,/,.,/,/,/
SMILES,TWEAK-Fn14 inh,TROY NFkB inh,LGR2 inh,HSP90 inh,HSP90 inh confirm,luciferase ctr
CCN(CC(O)CON=C1c2ccccc2-c2ccccc21)S(=O)(=O)c1ccc(C)cc1 (stereo not given),.,.,.,.,/,/
CS(=O)(=O)c1ccc2nc(NC(=O)Nc3ccccc3F)sc2c1,.,.,.,17.7,18.4,.
COc1ccc(OC)c(C(=O)c2coc3ccc(OC(C)=O)cc23)c1,.,.,.,.,/,/
O=C(Nc1ccc(C(=O)N2CCCC2)cc1)c1cccc(C(F)(F)F)c1,.,.,.,20.8,.,.
COc1ccccc1C(=O)N(CCC1CCCN1C)c1nc2ccccc2s1 (stereo not given),100.9,89.0,97.5,67.3,70.3,68.7
COC(=O)c1cc(C)nc2c1C(=O)C(=O)C=C2N1CCOCC1,103,.,60,45,91,.
Nc1cc2nn(-c3ccccc3)nc2cc1Cl,.,.,/,42.6,18.1,.
CCS(=O)(=O)N1CCC2(CC1)CN[C@@H](CO)c1c2c2ccc(OC)cc2n1C,/,/,.,/,/,/
O=C(Nc1ccc2c(c1)OCCO2)c1cc2ccccc2o1,.,.,?,24,39,26
COc1ccccc1C1CCN(Cc2ccc(Cl)cc2Cl)CC1,.,.,.,17,.,.
COc1ccc(C=C(C(C)=O)C(=O)c2ccccc2)cc1,.,.,.,/,/,/
CO[C@@H](CN(C)C(=O)c1ccc2c(c1)OCO2)[C@@H](C)CN([C@H](C)CO)S(=O)(=O)c1ccc(C)cc1,/,/,.,/,/,/
Fc1cccc(Cl)c1C1Nc2cccc3cccc(c23)N1,.,.,.,19,.,.
COc1ccc(C(=O)/C(C#N)=N/Nc2ccccc2[N+](=O)[O-])cc1,.,.,/,.,/,/
CCCN1[C@@H]2Cn3c(cccc3=O)[C@H]1[C@@H](C(=O)NC1Cc3ccccc3C1)[C@@H]2CO,/,/,.,/,/,/
CO[C@@H]1CN(C)C(=O)c2ccc(NC(=O)c3cccc(F)c3)cc2OC[C@@H](C)N(CC2CC2)C[C@H]1C,/,/,.,/,/,/
Cc1ccc(CNC(=S)NCc2ccncc2)cc1,.,.,.,.,/,/
Cc1ccc(CSc2ncn(-c3ccccc3)n2)cc1,.,.,/,.,/,/
OC[C@H]1[C@@H](c2ccc(C#CC3(O)CCCC3)cc2)[C@@H]2CN(Cc3cccnc3)CCCCN12,/,/,.,/,/,/
O=C1[C@H]2[C@@H](c3ccccc3)N[C@]3(CCCN(Cc4ccc(C(F)(F)F)cc4)C3=O)[C@H]2C(=O)N1Cc1ccccc1,.,.,.,/,/,/
Cc1nn(-c2ccccc2)c(Cl)c1/C=N/Nc1ccc(Cl)c(C(=O)O)c1,.,.,?,37.9,83.7,78.3
C#CCOCCOCCOCCNc1nc(N2CCN(C(=O)CCCCCCCCCCNC(=O)[C@H](CCCCN)n3cc(C)nn3)CC2)nc(N2CCN(C(=O)CCCCCCCCCCNC(=O)[C@@H]([C@H](C)O)n3cc(C)nn3)CC2)n1,.,.,/,/,/,/
CC(C)NC(=O)Nc1ccc2c(c1)C(=O)N([C@H](C)CO)C[C@@H](C)[C@@H](CN(C)C)OCCCC[C@H](C)O2,/,/,.,/,/,/
COc1ccc(NC(=O)N(C)C[C@@H]2Oc3c(NC(=O)Nc4ccc(C(F)(F)F)cc4)cccc3C(=O)N([C@@H](C)CO)C[C@H]2C)cc1,/,/,.,/,/,/
O=C(NC(NC(=S)Nc1c(Cl)cc(Cl)cc1Cl)C(Cl)(Cl)Cl)OCc1ccccc1 (stereo not given),.,.,.,.,/,/
SMILES,TWEAK-Fn14 inh,TROY NFkB inh,LGR2 inh,HSP90 inh,HSP90 inh confirm,luciferase ctr
Cc1nc(NC(=O)c2ccco2)sc1-c1csc(Nc2ccc(Cl)cc2)n1,.,.,/,18.6,.,.
CCOC(=O)N1CCC(=NNc2nc3ccccc3s2)CC1,.,.,.,25.7,.,.
COCC(=O)N(C)C[C@@H]1Oc2ncc(C#C[C@H](C)O)cc2C(=O)N([C@@H](C)CO)C[C@H]1C,/,/,.,/,/,/
COc1ccc(C(=O)NCCC2=CCCCC2)cc1,75,.,?,32,54,48
O=C(NCCc1ccccc1)c1ccccc1NC(=O)C1CC=CCC1C(=O)O (stereo not given),.,.,.,45,.,.
CC(C)(C)NC(=O)CN(c1cccc([N+](=O)[O-])c1)S(=O)(=O)c1ccccc1,.,.,.,23,.,.
